Rows were chosen to be rich in hits. Some 1.6% of all compounds tested hit in one or more screens of this group.
m5-HT2A agonist: mouse Htr2a agonists via beta-arrestin recruitment, primary screen, cell-based, luminescence; 5-hydroxytryptamine receptor 2A (Mus musculus), P35363; CHO-K1 mHTR2A beta-arrestin complementation; percent of 30 µM serotonin response; activation, % at 7.6 µM; 360,000 tested, 0.66% active; AID 624169, 2012;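 active = activation above a run cutoff, the mean activation of all tested compounds plus 3 SD, cut at about 14% in these data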
Target sequence (P35363 whole entry, looked up): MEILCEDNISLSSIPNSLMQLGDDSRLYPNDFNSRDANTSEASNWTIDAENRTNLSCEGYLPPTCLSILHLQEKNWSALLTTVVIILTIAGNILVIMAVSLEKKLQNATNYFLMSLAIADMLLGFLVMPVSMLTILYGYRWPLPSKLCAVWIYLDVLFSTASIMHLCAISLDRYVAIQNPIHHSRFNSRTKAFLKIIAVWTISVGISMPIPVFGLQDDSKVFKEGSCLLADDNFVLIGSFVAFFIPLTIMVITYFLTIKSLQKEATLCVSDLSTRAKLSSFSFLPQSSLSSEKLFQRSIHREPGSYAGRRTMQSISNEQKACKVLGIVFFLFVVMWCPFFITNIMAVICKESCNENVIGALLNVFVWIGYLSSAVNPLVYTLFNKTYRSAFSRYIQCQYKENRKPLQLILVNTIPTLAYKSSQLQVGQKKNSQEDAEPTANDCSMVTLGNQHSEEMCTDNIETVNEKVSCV
OPRM1-OPRD1 ag: agonists of OPRM1-OPRD1 heterodimerization, primary screen, cell-based, luminescence | Mu-type opioid receptor (Homo sapiens) + Delta-type opioid receptor (Homo sapiens), … | cells | activation, % at 9.3 µM | 340,000 tested, 0.3% active; in the data active = activation above about 18%
OPRM1-OPRD1 inv: inverse agonists of MOR-DOR heterodimerization, primary screen, cell-based, luminescence. Mu-type opioid receptor (Homo sapiens) + Delta-type opioid receptor (Homo sapiens), …. cell-based MOR-DOR heterodimer luminescence, inverse agonism. inhibition, % at 9.3 µM. 340,000 tested, 0.21% active; in the data active = inhibition above about 22%, passing the limit was not always enough
HTR5A ag ctr: HTR5A agonists in luminescence cell assay, primary screen, counter-screen for OPRM1-OPRD1 heterodimer agonist project, full-deck HTS; 5-hydroxytryptamine receptor 5A (Homo sapiens), P47898; activation, % at 9.3 µM; 340,000 tested, 0.61% active; cell-based; in the data active = activation mostly above about 9.5%, no sharp cut-off; inactive = mostly below about 7.6%
HTR5A inv ag: HTR5A inverse agonists in luminescence cell assay, primary screen, counter-screen for OPRM1-OPRD1 heterodimer inverse agonist project, full-deck HTS | 5-hydroxytryptamine receptor 5A (Homo sapiens), P47898 | HTR5A cell line, inverse agonism | inhibition, % at 9.3 µM | 340,000 tested, 0.083% active | AID 504634, 2011; in the data active = inhibition mostly above about 23%, no sharp cut-off; inactive = mostly below about 18%
MOR ag counter: OPRM1 agonists via beta-arrestin recruitment, confirmation, counter-screen for mouse HTR2A agonist project, cell-based, luminescence, single concentration | shares compounds with m5-HT2A agonist | U2OS OPRM1 beta-arrestin PathHunter; DMSO 0%, DAMGO 9.3 µM 100% | activation, % at 9.3 µM | 2,300 tested, 5.3% active;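 active = mean activation above the mean of DMSO-only wells plus 3 SD, cut at about 0.5% in these data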
m5-HT2A ag conf: mouse HTR2A agonists, beta-arrestin recruitment, confirmation, cell-based, luminescence, CHO-K1 PathHunter, triplicate | shares compounds with m5-HT2A agonist | DMSO 0%, 30 µM serotonin 100% | activation, % at 7.6 µM | 2,300 tested, 19% active;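 active = mean activation across triplicates above the hit threshold derived in the original primary screen, cut at about 15% in these data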
Numbers stand for hits; - = inactive; . = not tested or not shown; ! = repeats disagree.

SMILES	m5-HT2A agonist	OPRM1-OPRD1 ag	OPRM1-OPRD1 inv	HTR5A ag ctr	HTR5A inv ag	MOR ag counter	m5-HT2A ag conf
CCO[C@H]1C[C@@H](c2ccc(CC)cc2)N(S(=O)(=O)c2ccc(C)cc2)C2CC(c3ccc(CC)cc3)N(S(=O)(=O)c3ccc(C)cc3)CC21 (stereo partly drawn)	-	.	.	.	.	.	.
Cc1cccc(C)c1NC(=O)CN(C)C(=O)CC1OC(=O)c2ccccc21 (stereo not drawn)	18	-	-	-	-	-	-
O=C(C1CCN(CCCc2ccccc2)CC1)N1CCCCC1	20	-	-	-	-	-	45
N#Cc1ccccc1C[C@H](N)C(=O)NC[C@H]1O[C@@H](n2ccc(N)nc2=O)[C@H](O)[C@@H]1O	29	.	.	.	.	-	-
Cc1ccc2c(cnn2C(=O)CCC(=O)NCc2ccccc2Cl)c1	19	-	-	-	-	-	-
COc1ccc2[nH]cc(CCN=C3SCC(=O)N3C)c2c1	17.7	-	-	-	-	-	-
CN=c1scc(-c2ccccc2F)n1/N=C/c1ccc[nH]1	-	-	-	-	-	.	.
CCOC(=O)C1(CCCc2ccccc2)CCN(Cc2ccn[nH]2)CC1	15	-	-	-	-	-	-
CC(C)c1nc2sc3c(=S)nc[nH]c3c2c2c1CCC2	16	-	-	-	-	-	-
COc1ccc(-n2c(C)cc(/C=C3/SC(=S)N(C)C3=O)c2C)cc1	-	-	-	-	-	.	.
COc1ccc(NC(=O)COC(=O)C2CCCN2C(=O)OC(C)(C)C)cc1Cl (stereo not drawn)	-	.	.	.	.	.	.
Cc1cccc(C)c1-n1nnnc1C1c2ccccc2C(=O)N1CCOc1ccccc1 (stereo not drawn)	-	.	.	.	.	.	.
COc1cc(/C=N/n2cnnc2)ccc1Oc1nc(Cl)ncc1F	-	-	-	-	-	.	.
N#C/C(=C\c1ccc(O)c(O)c1)C(=O)c1ccc(O)c(O)c1	-	-	-	-	-	.	.
COc1cc2c(cc1OC)C(c1ccc(-c3cc(Cl)ccc3Cl)o1)=NCC2	-	-	-	-	-	.	.
CC(C(=O)Nc1sc2c(c1C#N)CCCCC2)N1C(=O)c2ccccc2C1=O (stereo not drawn)	25	-	-	-	-	-	-
COc1ccc(-c2csc(NC(=O)Nc3ccccc3)n2)cc1	19	-	-	-	-	-	-
O=C(Nc1n[nH]c(=S)s1)c1ccc2ccccc2c1	17.6	-	-	-	-	-	-
Cc1csc(NC(=O)CSc2ncn(-c3ccccc3)n2)n1	21	-	-	-	-	-	-
COc1ccc(OC)c(CN2C(=O)c3ccccc3C2c2nnnn2-c2ccc3c(c2)OCCO3)c1 (stereo not drawn)	-	.	.	.	.	.	.
C[C@H](CO)N1C[C@H](C)[C@@H](CN(C)CC2CC2)OCc2cnnn2CCCC1=O	-	.	.	.	.	.	.
CC(=O)Nc1ccc(S(=O)(=O)N2c3ccccc3NC(=O)CC2C)c(Cl)c1 (stereo not drawn)	17	.	.	.	.	-	-
O=C(O/N=C1/CCCc2occc21)c1ccc(F)cc1	-	-	-	-	-	.	.
COc1cc(/C=C(/C#N)c2nc3ccccc3[nH]2)ccc1OCc1ccc(C(=O)O)o1	19.2	-	-	-	-	1.7	-
CC1=C(C(=O)N(C(C)C)C(C)C)CC(CC(=O)NCCN2CCOCC2)C(=O)N1CCC1=CCCCC1 (stereo not drawn)	16	.	.	.	.	-	-
SMILES	m5-HT2A agonist	OPRM1-OPRD1 ag	OPRM1-OPRD1 inv	HTR5A ag ctr	HTR5A inv ag	MOR ag counter	m5-HT2A ag conf
C/C=C/c1ccc2c(c1)O[C@H](CN(C)C(=O)NC1CCCC1)[C@H](C)CN([C@H](C)CO)S2(=O)=O	-	.	.	.	.	.	.
Cc1ccc(-n2c(-c3ccccc3)c[nH]c2=S)cc1	-	-	-	-	-	.	.
COCCN1Cc2cccc(C(=O)NCc3ccccc3OC)c2C1=O	-	-	-	-	-	.	.
COc1ccc(-c2nc3c(C)cc(Br)cn3c2Cc2ccsc2)cc1OC	-	.	.	.	.	.	.
CC(=O)Oc1ccccc1Cn1c(C)c(C(=O)NCc2ccc(Cl)c(Cl)c2)sc1=O	-	.	.	.	.	.	.
CC1(C(=O)NCc2cccnc2)CCN1C(=O)c1cccc(F)c1 (stereo not drawn)	-	.	.	.	.	.	.
O=C(c1cc2ccccn2n1)N1CCN(c2ccccn2)CC1	17	-	-	-	-	-	-
C[C@H](O)c1[nH]c2cc(F)ccc2c1[C@H](C)O	20	-	-	-	-	-	-
O=C(O)c1ccc(NC(=O)c2cccc(S(=O)(=O)Nc3ccc(C(=O)O)cc3)c2)cc1	16.1	-	-	-	-	-	-
C[C@@H]1CN([C@@H](C)CO)C(=O)c2cc(-c3ccncc3)cnc2O[C@H]1CN(C)C(=O)c1cccc(F)c1	-	.	.	.	.	.	.
Cc1ccc(S(=O)(=O)c2nc(-c3ccc(F)cc3)oc2SCC(=O)NCC2CCCO2)cc1 (stereo not drawn)	15	-	-	-	-	-	-
Cc1occc1C(=O)N1CCN(c2ccc(Cl)c(Cl)c2)CC1	36	-	-	-	-	-	-
COc1ccc(CNC(=O)CN(C(=O)CCC(=O)Nc2ccccn2)c2ccc(C)cc2)cc1	30	-	-	-	-	-	-
O=C(CN1C(=O)c2ccccc2C1=O)NCC(=O)OCC(=O)c1ccc(Br)cc1	-	-	-	-	-	.	.
Cc1ccccc1NC(=S)NC(NC(=O)c1ccco1)C(Cl)(Cl)Cl (stereo not drawn)	16.8	-	-	-	-	-	-
O=C(OCCO)c1c(C2=CCCCC2)oc2c1C(OCCO)CCC2 (stereo not drawn)	-	.	.	.	.	.	.
O=C(NC1CCCCC1)C(C1CC1)n1c(=O)c(-c2ccco2)nc2ccccc21 (stereo not drawn)	16	.	.	.	.	-	-
OCCc1c[nH]c2cc(F)ccc12	-	-	-	-	-	.	.
CCCn1c(SCC(=O)NCCCN2CCCC2=O)nc2ccccc2c1=O	-	-	-	-	-	.	.
COc1cc(CCCN2C(N)=NC[C@@H]2Cc2ccccc2)cc(OC)c1OC	16	-	-	-	-	-	-
COc1cc(OC)cc(-c2c(C#Cc3ccsc3)c3cc(-c4cccc5[nH]cc(C=O)c45)ccc3n2C)c1	21	-	-	-	-	-	-
Cc1cccc(NC(=O)c2cc(-c3cc(C)c(C)cc3O)n[nH]2)c1	-	-	-	-	-	.	.
O=C(NCc1ccccc1)c1nc(-c2c(F)cccc2F)oc1-c1ccccc1	-	.	.	.	.	.	.
COc1ccc(CN(C)C(=O)C2CSC3(C)CCC(=O)N23)c(OC)c1 (stereo not drawn)	-	.	.	.	.	.	.
COc1ccc(CC(N)c2csc(NC(=O)c3cc(C(C)(C)C)oc3C)n2)cc1 (stereo not drawn)	-	.	.	.	.	.	.
O=C(c1cccc(Cl)c1)N1CCN(S(=O)(=O)c2ccc(Cl)s2)CC1	16	-	-	-	-	-	-
